# Activity calls are given as the source filed them.
# Legend:
# [1] = test system: Plasmodium falciparum Sir2 (PF13_0152, Sir2A); assay: pfSir2 binders on small-molecule microarrays, primary screen, biochemical, small-molecule microarray, 635 nm fluorescence (AID 1098); details: small-molecule microarray binding, fluorescence 635 nm; higher = more signal;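 note: score merges spot fluorescence intensity with its signal-to-noise ratio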
# [2] = small-molecule microarray binders of probe aDKK1, primary screen, biochemical, biotinylated probe, 635/667 nm fluorescence (AID 1099); details: higher = more signal;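 note: score merges 667nm spot fluorescence with signal to noise across triplicate slides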
# [3] = small-molecule microarray binders of probe aCHRDL2, primary screen, biochemical, biotinylated probe, 635/667 nm fluorescence (AID 1100); details: higher = more signal
# [4] = splicing luciferase reporter signal modulators, primary screen, spliceosome inhibition project, cell-based, HEK293, splice +/- reporter (AID 1101); details: luminescence, 24 h, higher = more signal, called active from +8 up or from −8 down;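 note: HEK293 cells carrying a splicing-competent luciferase reporter gene; test concentration not given here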
# [5] = target: Fibroblast growth factor 10 (Homo sapiens) (UniProt O15520); assay: FGF10 binders on small-molecule microarrays, primary screen, biochemical, small-molecule microarray, 635 nm fluorescence (AID 1102); details: FGF10 binding, fluorescence 635 nm, higher = more signal
# Chain of Fibroblast growth factor 10 (Homo sapiens) (O15520 whole entry, looked up): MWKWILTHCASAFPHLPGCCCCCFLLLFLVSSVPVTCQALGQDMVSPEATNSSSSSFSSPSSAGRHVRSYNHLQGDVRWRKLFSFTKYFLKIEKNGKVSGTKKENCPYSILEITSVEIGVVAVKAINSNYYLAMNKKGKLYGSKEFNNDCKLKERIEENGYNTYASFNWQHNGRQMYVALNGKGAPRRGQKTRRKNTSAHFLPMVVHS
# [6] = test system: glycogen synthase kinase-3 (GSK3A per assay name; protocol says GSK3B); assay: GSK3 binders on small-molecule microarrays, primary screen, biochemical, small-molecule microarray, 635 nm fluorescence, GSK3A (AID 1103); details: small-molecule microarray binding, fluorescence 635 nm; higher = more signal; note: the record names both GSK3A and GSK3B
# [7] = target: Epidermal growth factor receptor (Homo sapiens) (UniProt P00533); assay: EGFR binders on small-molecule microarrays, primary screen, biochemical, small-molecule microarray, 635 nm fluorescence (AID 1104); details: EGFR binding, higher = more signal;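 note: score merges 667 nm emission intensity with spot signal to noise over triplicate slides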
# Chain of Epidermal growth factor receptor (Homo sapiens) (P00533 whole entry, looked up): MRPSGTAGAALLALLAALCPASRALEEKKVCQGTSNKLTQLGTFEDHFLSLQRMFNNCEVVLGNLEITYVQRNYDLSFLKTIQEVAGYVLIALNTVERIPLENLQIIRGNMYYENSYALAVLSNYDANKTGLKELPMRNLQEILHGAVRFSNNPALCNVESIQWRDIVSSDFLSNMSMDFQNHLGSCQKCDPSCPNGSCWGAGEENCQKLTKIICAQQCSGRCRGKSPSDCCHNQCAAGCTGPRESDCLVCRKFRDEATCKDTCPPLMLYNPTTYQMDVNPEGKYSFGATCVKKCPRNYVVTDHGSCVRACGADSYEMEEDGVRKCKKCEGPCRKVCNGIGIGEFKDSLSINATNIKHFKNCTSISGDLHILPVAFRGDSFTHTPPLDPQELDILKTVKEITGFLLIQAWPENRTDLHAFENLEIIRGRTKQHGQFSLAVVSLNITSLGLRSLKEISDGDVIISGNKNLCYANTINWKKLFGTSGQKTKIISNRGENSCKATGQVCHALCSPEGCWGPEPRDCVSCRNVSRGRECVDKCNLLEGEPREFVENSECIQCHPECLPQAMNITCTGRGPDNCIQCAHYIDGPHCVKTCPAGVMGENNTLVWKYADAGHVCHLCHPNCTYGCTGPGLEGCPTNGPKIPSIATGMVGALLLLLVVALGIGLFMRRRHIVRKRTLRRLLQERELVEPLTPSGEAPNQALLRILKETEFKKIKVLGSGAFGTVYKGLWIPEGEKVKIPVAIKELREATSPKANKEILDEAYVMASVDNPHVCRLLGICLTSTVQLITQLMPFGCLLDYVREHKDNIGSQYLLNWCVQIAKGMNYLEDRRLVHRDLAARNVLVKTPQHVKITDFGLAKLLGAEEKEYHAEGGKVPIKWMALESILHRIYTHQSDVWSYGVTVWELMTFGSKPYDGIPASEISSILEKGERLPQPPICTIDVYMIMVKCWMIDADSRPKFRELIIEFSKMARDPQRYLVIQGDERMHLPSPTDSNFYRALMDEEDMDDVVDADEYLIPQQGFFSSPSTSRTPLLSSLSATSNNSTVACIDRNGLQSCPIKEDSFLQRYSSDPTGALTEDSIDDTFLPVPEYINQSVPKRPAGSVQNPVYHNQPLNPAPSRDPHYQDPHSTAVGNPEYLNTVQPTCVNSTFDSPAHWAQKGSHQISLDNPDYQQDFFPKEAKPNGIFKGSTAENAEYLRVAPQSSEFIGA
# [8] = target: Follistatin-related protein 3 (Homo sapiens) (UniProt O95633); assay: FSTL3 binders on small-molecule microarrays, primary screen, biochemical, small-molecule microarray, 635 nm fluorescence (AID 1105); details: FSTL3 binding, higher = more signal;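 note: score merges emission near 667 nm and signal to noise per printed spot across three slides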
# Chain of Follistatin-related protein 3 (Homo sapiens) (O95633 whole entry, looked up): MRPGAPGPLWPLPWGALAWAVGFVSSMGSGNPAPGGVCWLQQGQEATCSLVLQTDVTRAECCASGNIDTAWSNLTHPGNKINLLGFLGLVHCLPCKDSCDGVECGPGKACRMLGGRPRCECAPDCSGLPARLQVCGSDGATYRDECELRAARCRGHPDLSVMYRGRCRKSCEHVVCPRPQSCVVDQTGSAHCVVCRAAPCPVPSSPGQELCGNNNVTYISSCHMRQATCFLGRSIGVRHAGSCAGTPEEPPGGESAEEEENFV
# [9] = target: Dickkopf-related protein 1 (Homo sapiens) (UniProt O94907); assay: DKK1 binders on small-molecule microarrays, primary screen, biochemical, small-molecule microarray, 635 nm fluorescence scan (AID 1106); details: DKK1 binding, higher = more signal;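 note: score merges emission near 667 nm with signal to noise over three replicate slides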
# Chain of Dickkopf-related protein 1 (Homo sapiens) (O94907 whole entry, looked up): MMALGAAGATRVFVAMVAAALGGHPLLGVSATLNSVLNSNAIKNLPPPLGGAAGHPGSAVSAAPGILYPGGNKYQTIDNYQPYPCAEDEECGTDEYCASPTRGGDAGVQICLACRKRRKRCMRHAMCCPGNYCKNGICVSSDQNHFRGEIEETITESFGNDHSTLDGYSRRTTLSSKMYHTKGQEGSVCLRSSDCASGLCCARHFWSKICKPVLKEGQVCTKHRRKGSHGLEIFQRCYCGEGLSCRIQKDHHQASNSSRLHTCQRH
# [10] = test system: Inhibin beta A chain (activin A); assay: INHBA (activin A) binders on microarrays, primary screen, biochemical, small-molecule microarray, 635 nm fluorescence scan (AID 1107); details: small-molecule microarray binding, higher = more signal;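 note: mouse activin A protein probed at 4.33 µg/mL on printed slides; score merges bound-protein fluorescence near 667 nm with spot signal-to-noise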
# [11] = test system: Human papillomavirus type 1a protein E7 (residues 44-93); assay: HPV1a E7 fragment binders on microarrays, primary screen, biochemical, small-molecule microarray, residues 44-93, 635 nm fluorescence (AID 1108); details: small-molecule microarray binding, fluorescence 635 nm; higher = more signal;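 note: E7 fragment applied at 1 µg/mL in TBST for 1 h at 4 C; score combines spot fluorescence with its signal to noise ratio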
# [12] = modulators of HCV replicon luciferase signal, primary screen, HCV replication inhibitor project, Huh7 cells, luciferase reporter (AID 1109); details: 48 h, higher = more signal;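 note: huh7 hepatoma cells harbouring a luciferase neomycin HCV replicon reporter; luciferase luminescence as measure of HCV replicon replication; test concentration not given here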
# [13] = target: Left-right determination factor 2 (Homo sapiens) (UniProt O00292); assay: LEFTY2 binders on small-molecule microarrays, primary screen, biochemical, small-molecule microarray, 635 nm fluorescence scan (AID 1110); details: LEFTY2 binding, higher = more signal
# Chain of Left-right determination factor 2 (Homo sapiens) (O00292 whole entry, looked up): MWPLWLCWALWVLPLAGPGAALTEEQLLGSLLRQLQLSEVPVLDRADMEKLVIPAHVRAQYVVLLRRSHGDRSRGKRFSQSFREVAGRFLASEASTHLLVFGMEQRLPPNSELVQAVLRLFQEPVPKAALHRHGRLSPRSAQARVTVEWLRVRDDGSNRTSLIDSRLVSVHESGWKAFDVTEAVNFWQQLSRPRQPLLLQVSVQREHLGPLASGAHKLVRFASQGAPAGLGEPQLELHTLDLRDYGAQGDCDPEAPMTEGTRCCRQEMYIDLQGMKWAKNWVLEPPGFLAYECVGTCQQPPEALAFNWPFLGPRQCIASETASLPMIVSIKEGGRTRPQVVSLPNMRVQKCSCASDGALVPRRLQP
# [14] = target: Calmodulin-1 (Homo sapiens) (UniProt P0DP23); assay: CALM1 binders on microarrays, EGTA buffer, profiling panel, biochemical, small-molecule microarray, Cy5-labelled CALM1 (AID 1111); details: Cy5-CALM1 binding fluorescence, higher = more signal;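 note: labelled calmodulin applied in Tris saline Tween buffer holding calcium plus EGTA and DTT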
# [15] = target: Calmodulin-1 (Homo sapiens) (UniProt P0DP23); assay: calcium-bound CALM1 binders on microarrays, profiling panel, artefact control for SMM control-protein annotation, biochemical, small-molecule microarray, Cy5-labelled CALM1, plus calcium (AID 1112); details: Cy5-CALM1 binding fluorescence, higher = more signal;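 note: score merges spot fluorescence with signal to noise from triplicate slides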
# [16] = small-molecule microarray binders of probe aWnt5a, primary screen, biochemical, biotinylated probe, 635/667 nm fluorescence (AID 1113); details: higher = more signal;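 note: score merges 667 nm fluorescence intensity with signal-to-noise per printed feature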
# [17] = small-molecule microarray binders of probe aShh, primary screen, biochemical, biotinylated probe, 635/667 nm fluorescence (AID 1114); details: higher = more signal;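 note: probe is biotin-labelled aShh protein from a stem cell growth factor screen; measures binding of labelled protein to compounds printed on the slide; score merges feature fluorescence at 667 nm with signal-to-noise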
# [18] = small-molecule microarray binders of probe aNog, primary screen, biochemical, biotinylated probe, 635/667 nm fluorescence (AID 1115); details: higher = more signal;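 note: probe is biotinylated aNog protein used at 0.15 µg/mL for 1 h at 4 C; z-score combines 667 nm fluorescence of each spot with its signal to noise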
# [19] = target: Torsin-1A-interacting protein 1 (Homo sapiens) (UniProt Q5JTV8); assay: LAP1 binders from COS7 cell lysate, primary screen, small-molecule microarray, 635/667 nm fluorescence (AID 1116); details: COS7-hLAP1 lysate binding, 635 nm fluorescence, higher = more signal
# Chain of Torsin-1A-interacting protein 1 (Homo sapiens) (Q5JTV8 whole entry, looked up): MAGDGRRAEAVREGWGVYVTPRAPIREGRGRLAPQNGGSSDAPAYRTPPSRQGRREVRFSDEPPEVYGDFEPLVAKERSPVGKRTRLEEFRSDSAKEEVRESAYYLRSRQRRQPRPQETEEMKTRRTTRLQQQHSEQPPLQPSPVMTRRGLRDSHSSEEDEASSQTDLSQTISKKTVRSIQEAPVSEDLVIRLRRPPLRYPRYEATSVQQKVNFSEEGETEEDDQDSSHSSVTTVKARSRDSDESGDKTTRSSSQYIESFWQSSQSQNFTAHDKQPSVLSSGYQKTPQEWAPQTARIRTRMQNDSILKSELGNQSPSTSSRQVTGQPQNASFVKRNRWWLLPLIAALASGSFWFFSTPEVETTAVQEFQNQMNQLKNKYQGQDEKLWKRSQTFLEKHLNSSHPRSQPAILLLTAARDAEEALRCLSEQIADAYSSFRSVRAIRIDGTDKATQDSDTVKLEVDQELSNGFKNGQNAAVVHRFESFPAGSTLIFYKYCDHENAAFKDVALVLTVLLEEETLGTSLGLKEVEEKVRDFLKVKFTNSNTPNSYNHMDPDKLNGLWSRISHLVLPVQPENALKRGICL
# [20] = target: Alpha-bungarotoxin (Bungarus multicinctus) (UniProt P60615); assay: alpha-bungarotoxin binders on microarray, profiling panel, artefact control for SMM control protein annotation, biochemical, small-molecule microarray, Alexa647 label, 635/667 nm fluorescence (AID 1117); details: alpha-BTX-A647 binding fluorescence, higher = more signal
# Chain of Alpha-bungarotoxin (Bungarus multicinctus) (P60615 whole entry, looked up): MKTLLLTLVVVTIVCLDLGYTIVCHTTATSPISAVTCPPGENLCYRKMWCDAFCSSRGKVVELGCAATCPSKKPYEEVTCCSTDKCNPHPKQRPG
SMILES,composite z-score [1],composite z-score [2],composite z-score [3],z-score [4],composite z-score [5],composite z-score [6],composite z-score [7],composite z-score [8],composite z-score [9],composite z-score [10],composite z-score [11],z-score [12],composite z-score [13],composite z-score [14],composite z-score [15],composite z-score [16],composite z-score [17],composite z-score [18],composite z-score [19],composite z-score [20]
[N-]=[N+]=Nc1ccccc1C[C@]1(C(=O)N2CCOCC2)N=C(c2ccc(OCCCO)cc2)O[C@H]1c1ccccc1N=[N+]=[N-],1.53,0.651,0.915,-0.591 (inactive),1.41,1.31,0.857,1.47,1.42,1.3,1.29,-2.23,1.22,1.5,-0.388,0.145,0.275,-0.626,1.9,1.84
CC(C)=CCCC(C)=CC(O)C1C=CC2C(=O)NC(=O)C2N1Nc1ccc(Cl)cc1Cl (stereo not given),0.44,0.34,0.992,1.22 (inactive),0.499,0.0742,0.542,1.1,0.153,1.44,1.36,-0.922,0.41,1.69,0.254,-0.0327,0.14,1.5,1.17,0.451
C=C(CCCC)/C(=C/C[C@H](OC(=O)c1ccncc1)c1ccc(OCCO)cc1)c1cnc2ccccc2c1,1.47,-0.107,0.164,-0.0197 (inactive),0.898,0.829,0.776,1.45,0.768,1.36,-0.38,-2.25,0.437,0.679,-0.159,-0.129,-0.0146,-0.125,0.49,2.52
CC(C)NC(=O)[C@@]1(c2ccc([N+](=O)[O-])cc2)CC(=O)N(CC23CC4CC(CC(C4)C2)C3)[C@@H]1c1ccc(CO)cc1,1.4,0.998,0.931,-0.279 (inactive),0.911,1.34,0.396,1.45,1.3,0.64,0.939,-2.7,1.03,1.03,-0.0022,0.289,0.321,1.85,1.52,1.37
COC(=O)C(CC#Cc1ccc2c(c1)[C@]1(C(=O)N2)[C@H](C(=O)NC[C@H](O)c2ccccc2)[C@H]2C(=O)O[C@H](c3ccccc3)[C@H](c3ccccc3)N2[C@@H]1c1ccccc1OCCO)C(=O)OC,1.19,0.138,0.141,0.163 (inactive),1.22,1.19,0.308,0.866,0.502,0.205,1.45,-1.92,0.441,0.413,-0.0643,-0.1,-0.167,0.149,1.67,1.61
CCOC(=O)C[C@H]1[C@H](OC(=O)c2ccccc2-c2ccccc2)[C@@H](NC(=O)C2CCCCC2)c2cc(OCCCO)ccc2N1C(=O)c1ccc2ccccc2n1,0.486,-0.0483,-0.334,0.0681 (inactive),0.679,0.452,0.27,0.845,0.483,-0.286,1.31,-1.71,0.358,0.236,-0.24,-0.0087,0.0611,0.0707,-0.0006,0.026
CCCN1C(=O)[C@@]2(c3ccc([N+](=O)[O-])cc3)CC(=O)N(CC34CC5CC(CC(C5)C3)C4)[C@@H]2c2ccc(CO)cc21,-0.596,0.0721,0.342,0.331 (inactive),-0.334,-0.619,-0.381,-0.701,-0.626,0.378,0.0595,-0.767,-0.242,-0.0921,-0.647,-0.0203,-0.0519,-0.873,-0.38,-0.0061
O=C(NCCN1CCOCC1)[C@@H]1c2ccccc2C(=O)N(Cc2ccccc2C(F)(F)F)[C@H]1c1ccc(CO)cc1,0.99,-0.745,-0.31,-0.422 (inactive),-0.393,0.0726,-1.11,-0.708,-1.28,-0.735,1.01,-0.513,-1.45,-0.804,-0.56,-0.145,-0.73,0.0703,-0.851,-0.755
COc1ccc([Si](C)(C)[C@H]2[C@H](CCO)O[C@@]3(C(=O)N(Cc4cccc(N5C(=O)c6ccccc6Oc6ccccc65)c4)c4ccccc43)[C@@H]2C)cc1,0.742,-0.109,-0.236,-1.93 (inactive),0.396,-0.479,0.111,-0.628,-0.0781,0.212,0.72,-4.89,-0.296,0.29,0.53,-0.091,-0.262,-0.0816,0.449,0.71
COCCCNC(=O)[C@@]1(CCS(=O)(=O)c2ccccc2)COC(c2ccc(OCCCO)cc2)=N1,1.37,1.56,1.47,0.0749 (inactive),0.946,0.878,-0.318,-0.0346,-0.0211,0.952,0.0612,-0.46,-0.241,2.65,1.26,0.0919,0.363,2.04,3.1,3.34
CC(C)(C)N1CC=CC23O[C@@H]4C=CCOC(=O)[C@@H]4[C@H]2C(=O)N(CCO)[C@@H]3C1=O (stereo not given in full),1.75,-0.243,0.375,-0.273 (inactive),-1.05,-1.14,-0.687,-0.955,-1.44,-0.545,0.0175,-0.471,-1.37,-0.605,0.546,-0.15,0.0136,-0.364,-0.843,-0.7
